Screening results as filed in PubChem.
An excerpt weighted towards active compounds, which were near 21% of everything screened.
CHX counter = Cycloheximide Counterscreen for Small Molecule Inhibitors of Shiga Toxin | 12% of 300,000 active | cell reporter, cycloheximide protein synthesis inhibition counterscreen | max response, % | AID 2314, 2010; in the data active = max response mostly above about 13%, no sharp cut-off; inactive = mostly below about 14%; also: read at 38.3 µM for the half of the compounds with a filed dose; 0% is about no effect
Pf growth 96h = Primary qHTS for delayed death inhibitors of the malarial parasite plastid, 96 hour incubation; P. falciparum luciferase reporter growth, 96 h; Potency, µM (highest dose often 28.7 µM), without a hit: at the top dose activity change, negative = inhibition, actives largely listed as inhibitors; 6.9% of 320,000 active; also: potency is read from the fitted curve at half-maximal effect; % is scaled to controls: 0 for no effect and ±100 for the full control effect
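Two parasite generations (96 h, 37 C, 5% CO2) of compound exposure in infected erythrocytes (0.05% parasitemia, 2% hematocrit). Luciferase-reporter P. falciparum; decreased luminescence indicates inhibited growth, aimed at apicoplast-acting delayed death.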
Sm TGR block = qHTS Assay for the Inhibitors of Schistosoma Mansoni Peroxiredoxins. Schistosoma mansoni thioredoxin glutathione reductase (TGR), Q962Y6. purified TGR, DTNB reduction, TNB absorbance 405 nm. Potency, µM (series often up to 114 µM), inactives show top-dose activity change, negative = inhibition, usual class: inhibitors. 3% of 360,000 active. AID 485364, 2010; also: potency is read from the fitted curve at half-maximal effect; % is scaled to controls: 0 for no effect and ±100 for the full control effect; nearly all actives have a fitted effect of over 60% in size
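TGR 20 nM + NADPH 100 uM (dispensed conc.), cpd preinc 15 min RT; start with NADPH (500 uM addition) then DTNB (15 mM addition). Kinetic TNB absorbance, 405 nm filter. Four-parameter Hill fit across titration.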
NS1 function inh = qHTS Assay for Inhibitors of Influenza NS1 Protein Function; Potency, µM (top dose mostly 46.1 µM), for inactives: at the top dose activity, positive = more growth; 0.4% of 270,000 active; AID 2326, 2010; calls by dose curve; also: potency is read from the fitted curve at half-maximal effect; actives are rising curves; nearly all actives have a fitted effect of over 50% in size
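S. cerevisiae expressing influenza A NS1, grown in glucose, washed, then diluted 1:100 into pH 6.0 -URA galactose medium with 23 nl compound. Growth recovery read as OD600; NS1-free strain serves as control.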
Pf growth 48h = Primary qHTS for delayed death inhibitors of the malarial parasite plastid, 48 hour incubation | P. falciparum luciferase growth in erythrocytes, 48 h | Potency, µM (highest dose often 28.7 µM), for the others: top-dose activity change, negative = inhibition, most hits filed as inhibitors | 5.9% of 310,000 active; also: potency is read from the fitted curve at half-maximal effect; % is scaled to controls: 0 for no effect and ±100 for the full control effect
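Erythrocytes infected with P. falciparum carrying an integrated firefly luciferase reporter (2% hematocrit, 0.1% parasitemia final) were exposed to compounds in RPMI 1640 with 0.5% Albumax at 37 C, 5% CO2. Growth inhibition was scored as reduced luminescence.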
Shiga inhibitor = A qHTS for Small Molecule Inhibitors of Shiga Toxin; Vero cells, Shiga toxin protein synthesis inhibition reporter; inhibition, % at 38.7 µM; 9.2% of 290,000 active; AID 2315, 2010; in the data active = inhibition mostly above about 28%, no sharp cut-off; inactive = mostly below about 43%; also: 0% is about no effect
The depositor's hits bear a star; ? = inconclusive; . = no result given; [ ] = another dose, or the depositor's remark. Unless noted, calls follow the shape of the dose curve; as a rule, active = well fitted curve in the direction sought with a large enough effect; inconclusive = small, poorly fitted or top-dose-only effect, or another doubt; inactive = no such curve, though single readings can be large; an effect the other way counts as inactive or inconclusive.

SMILES | CHX counter | Pf growth 96h | Sm TGR block | NS1 function inh | Pf growth 48h | Shiga inhibitor
Cc1ccnc(NC(=O)c2ccc(C(=O)c3ccccc3)cc2)c1 | . | -26.1% | 8.7% | . | 10.6% | .
CC(C)c1ccc(N2CC(C)(C)C2=O)cc1 | 28.9* | 4.9% | ? | . | 55.5% | 74.2*
O=C(Nc1ccc(F)cc1)c1cccc2ccccc12 | 24.2* | -10.4% | -0.2% | -9.7% | 9.9% | 15.4
COc1ccc(Cn2nnnc2C(c2cccs2)N2CCCCCC2)cc1 (centres undefined) | 0.4 | ? | -10.3% | -25.5% | ? | -7.3
NC(=O)CC1C(=O)N(c2ccc(F)cc2)C(=O)N1NC(=O)CCc1ccccc1 (centres undefined) | -4.0 | -6.4% | . | 2.9% | 2.7% | -4.2
Cc1nc2sc(C#N)c(N)c2c2c1CCCC2 | -1.1 | 11.7µM* | 0.0% | -57.9% | 25.0% | -10.0
CC(C)c1ccc(C(=O)Nc2ccc(CN3CCOCC3)cc2)cc1 | 23.4* | ? | 28.6% | -5.1% | 4.3% | 54.5*
O=S1(=O)CCO[C@H]2Cc3ccccc3[C@H]2N1Cc1ccccc1Br | 0.5 | 16.5µM* | -3.3% | -0.4% | 11.8% | 9.0
O=C(CCNC(=O)c1ccc([N+](=O)[O-])cc1)NCCc1ccccc1 | 9.6 | 10.2% | 1.8% | 8.6% | 25.7% | 20.6
CCOc1ccc(OCCCC(=O)ON=C(N)c2ccccc2C)cc1 | . | -21.9% | -3.6% | . | -20.1% | .
CCCCn1c(N)c(N(CC)C(=O)C2CCN(C(=O)c3ccccc3C)CC2)c(=O)[nH]c1=O | . | -11.0% | -1.1% | . | -10.0% | .
CCn1nc(C)c(Br)c1-c1nc(-c2cccc(C)c2)no1 | 11.4 | 50.4% | -5.1% | 1.1% | 10.6% | 0.6
O=C(Nc1ccccc1)NC1CC2CCC(C1)N2 (centres undefined) | -6.1 | 32.9% | -22.5% | -3.1% | 2.4% | -6.0
C/C(=N\NC(=O)c1nn(C)cc1Cl)c1ccncc1 | 31.0* | 7.3% | 7.1% | 20.8% | 19.1% | 45.6*
O=C(Nc1nc2c(ccc3ccccc32)s1)c1ccco1 | 46.9* | ? | -0.6% | -63.8% | 3.1% | 101.8*
COc1ccc(-c2nc3n(n2)C(c2ccc(O)cc2)C(C(=O)Nc2cccnc2)=C(C)N3)cc1OC (centres undefined) | . | . | 1.6% | . | . | .
CC(=O)c1ccc(NC(=O)c2ccc(N3CCCC3=O)cc2)cc1 | . | 1.6% | -6.1% | . | -3.1% | .
Cc1ccc(CNC(=O)CCCc2nnc3n(CC(C)C)c(=O)c4sccc4n23)cc1 | . | . | 1.1% | . | . | .
COc1ccc(-c2cnc3ccccc3n2)cc1NC(=O)CNC(=O)c1ccccc1 | 35.7* | ? | 4.8% | -2.9% | 11.4% | 35.9
Cc1ccc(S(=O)(=O)NN2C(=O)c3ccccc3NC2c2ccco2)cc1 (centres undefined) | -1.1 | -11.2% | ? | . | 19.3% | 35.0
O=C(c1ccc(CS(=O)(=O)c2ccccc2)o1)N1CCN(c2ncccn2)CC1 | 1.2 | -23.7% | 28.2µM* | 4.2% | . | -1.7
COc1ccc(C)cc1NC(=O)C(OC(=O)CNC(=O)c1ccc(Br)cc1)c1ccccc1 (centres undefined) | 12.3* | 42.9% | 10.1% | 5.3% | 5.2% | 10.2
CN(CC(=O)Nc1ccc(S(=O)(=O)N2CCCC2)cc1)Cc1c(F)cccc1Cl | 11.2 | 13.1µM* | -2.0% | . | -21.4% | 4.9
O=C(Nc1ccc(N2CCCC2=O)cc1)c1cccc(F)c1 | 38.6* | . | -3.4% | 5.9% | 160.9% | 76.0*
Cc1nc2ccc(C(=O)OCC(=O)N(C)c3ccccc3)cc2nc1C | . | 21.4% | -10.1% | . | ? | .
SMILES | CHX counter | Pf growth 96h | Sm TGR block | NS1 function inh | Pf growth 48h | Shiga inhibitor
CC(C)C(NC(=O)Cc1ccccc1)C(=O)N1CCN(c2cccc(Cl)c2)CC1 (centres undefined) | . | ? | 0.4% | . | ? | .
Cc1cccc(N2CCN(C(=O)C3CCCN(S(=O)(=O)c4cccc5cccnc45)C3)CC2)c1C (centres undefined) | . | . | . | -55.0% | . | .
Fc1ccc(-c2nnc(-c3ccc(F)cc3)o2)cc1 | 27.8* | ? | 4.4% | 1.1% | 99.9% | 26.0
CC(C)N(Cc1ccccc1)C(C)C (tested in a mixture with another compound) | -4.3 | . | . | . | . | 2.1
O=C(CCCOc1ccc(Cl)cc1Cl)N1CCN(c2ccccn2)CC1 | -1.6 | . | 2.9% | -90.3% | ? | 27.1
Cc1cc(/C=C2\SC(N)=NC2=O)c(C)n1-c1ccccc1 | 36.3* | 7.2% | 70.9% | 7.6% | 14.7% | 45.0
COc1ccccc1NC(=O)C(C)Sc1nc2ccccc2c(=O)n1CC1CCCO1 (centres undefined) | . | ? | -0.4% | . | 10.4µM* | .
CC(CNC(=O)CCn1ccc2cc(S(=O)(=O)N3CCCC3)ccc21)c1ccccc1 (centres undefined) | -3.0 | 11.7µM* | -8.8% | 2.0% | ? | -2.6
Cc1ccc(/C=C/C(=O)OCC(=O)NCCN2C(=O)CSC2=O)o1 | -1.3 | 33.8% | 25.1µM* | . | 12.2% | 9.6
CCOc1ccc(C2C(C(=O)/C=C/c3ccco3)=C(O)C(=O)N2CCN2CCOCC2)cc1OC (centres undefined) | -4.1 | 8.4% | 5.01µM* | . | 10.2% | 22.1
CN(C)CC(=O)c1c[nH]c2ccccc12 | -4.9 | ? | -26.0% | 2.2% | 29.8% | -14.5
COc1cccc(N/C(SCc2cccc([N+](=O)[O-])c2)=C(/C#N)C(=O)NCc2cccs2)c1 | -4.6 | ? | 0.0% | 12.7% | 10.4µM* | -12.1
CCOC(=O)c1sc(NC(=O)Nc2ccccc2Cl)cc1C | 69.0* | -74.9% | -0.4% | -1.0% | -45.1% | 112.8*
Cn1c(CNC(=O)c2ccc(F)cc2)cc2ccccc21 | 1.2 | ? | -10.7% | 24.5% | 24.3% | -2.5
O=C(O)c1ccc(NC(=S)N2CCCCC2)cc1 | 9.1 | 2.4% | 28.5% | 0.8% | 35.8% | 36.5
N#CC1=C(SCC(=O)c2ccccc2)NC2=C(C(=O)CCC2)C1c1ccco1 (centres undefined) | 65.8* | 81.7% | ? | 19.9% | ? | 71.7*
OC(C[n+]1ccccc1)c1ccccc1 (centres undefined) | -1.1 | 0.657µM* | 4.9% | 1.0% | ? | -3.6
COc1ccc(CCNC(=O)CCCn2c(SCC(N)=O)nc3cc4c(cc3c2=O)OCO4)cc1OC | -4.1 | ? | 4.7% | . | 1.1% | -17.2
C(=N\C(/N=C/c1ccco1)c1ccco1)/c1ccco1 | 8.0 | . | -9.3%[11.4 µM] | 0.5% | . | 28.5
C=CCc1ccccc1OCCn1c(C2CC(=O)N(Cc3ccc(F)cc3)C2)nc2ccccc21 (centres undefined) | . | . | -3.4% | . | . | .
CCOc1ccc(C2C(C(=O)Nc3ccc(C)cc3C)=C(C)Nc3c(C(=O)Nc4ccc(C)cc4)cnn32)cc1OC (centres undefined) | . | . | 4.8% | . | . | .
CCn1c2ccccc2c2cc(NC(=O)C(=O)N3CCOCC3)ccc21 | 35.2* | ? | 0.0% | 0.5% | 19.3% | 85.6*
CCn1c2ccccc2c2cc(NC(=O)c3ccco3)ccc21 | 18.2* | . | -18.5% | -54.2% | 13.1µM* | 40.8
O=C1c2ccccc2CCc2ccc(Br)cc21 | . | 34.4% | -19.9% | . | 66.5% | .
